From PubChem BioAssay (EPA / NIEHS)
Where “and” joins values, the source holds several entries; their conditions need not be identical. Equal entries are not always repeated. Calls of active or inactive are those of the source. How the source made its calls: active means hit-call score of the fitted dose curve at least 0.9, where 1 is the maximum; inconclusive means response in the unintended direction; inactive means score below 0.9.

Each compound was assayed on rat CYP2B1, gene 24300 (assay: NVS_ADME_rCYP2B1: NovaScreen (NVS) CYP450-related Enzyme Activity (ADME) Assay for rat CYP2B1 (AID 2283117)).
Procedure: NVS_ADME_rCYP2B1 is a biochemical, single-readout assay that uses extracted gene-proteins in a cell-free assay. Measurements were taken 0.75 hour after chemical dosing in a 96-well plate.NVS_ADME_rCYP2B1 is one of one assay component(s) measured or calculated from the NVS_ADME_rCYP2B1 assay. It is designed to make measurements of enzyme activity, a form of enzyme reporter, as detected with fluorescence intensity signals by Fluorescence technology.Data from the assay component NVS_ADME_rCYP2B1 was analyzed into 1 assay endpoint. This assay endpoint, NVS_ADME_rCYP2B1, was analyzed in the positive analysis fitting direction relative to Acetonitrile as the negative control and baseline of activity. Using a type of enzyme reporter, loss-of-signal activity can be used to understand changes in the enzymatic activity as they relate to the gene Cyp2b1. Furthermore, this assay endpoint can be referred to as a primary readout, because this assay has produced multiple assay endpoints where this one serves a enzymatic activity function. To generalize the intended target to other relatable targets, this assay endpoint is annotated to the cyp intended target family, where the subfamily is xenobiotic metabolism.
Binding assays used specific radioligands (tritiated, iodinated) with non-radioactive competitive displacement ligands in agonist or antagonist protocols (as indicated) and various reference compounds and inhibitors to titrate specific binding to receptors and transporters. Most enzyme assays (CYPs, kinases, phosphatases, proteases, HDACs) used recombinant protein and specific substrates (fluorescence mostly, some colorimetric and radioactive) and inhibitors, followed by a biochemical separation of substrate and product. All assays for the biochemical HTS were initially run in duplicate at a single concentration (10 uM for CYP450 assays and 25 uM for all others). Assay-chemical combinations meeting a pre-defined threshold (e.g., 30% inhibition and other criteria defined below) were then run in singleton concentration-response format with maximum concentration of 20 uM for CYPs and 50 uM for all others. Each assay was run with positive and negative controls, and concurrent controls on every plate. The follow-up (secondary) screen tested active chemical-pairs in concentration series, as well as a few additional assays not tested in the primary screen, some selected negative inactives, and several cases re-run in the concentration series for confirmatory purposes.
For COP(=S)(OC)SCn1nnc2ccccc2c1=O, the AC50 was 3.35 µM (active). In the case of CCCN(CC)CC1COC2(CCC(C(C)(C)C)CC2)O1 (stereo unspecified), the outcome is reported as “inactive”. In the case of CCNP(=S)(OC)O/C(C)=C/C(=O)OC(C)C (stereo unspecified), the AC50 is reported as 1.45 µM (active). In the case of CC(C)(C)C(=O)C(Oc1ccc(Cl)cc1)n1cncn1 (stereo unspecified), the AC50 is reported as 549 nM (active) and 1.69 µM (active). With CCNC(=O)NC(=O)C(C#N)=NOC the outcome was “inactive”. CCCCC(O)(Cn1cncn1)c1ccc(Cl)cc1Cl (stereo unspecified) was tested, and the AC50 was 0.0547 µM (active). With COP(=S)(OC)Oc1ccc([N+](=O)[O-])c(C)c1 the AC50 was 1.17 µM (active). In the case of CC1(C)CCC(=Cc2ccc(Cl)cc2)C1(O)Cn1cncn1 (stereo unspecified), the AC50 is reported as 1.84 µM (active). For N#Cc1c(Cl)cccc1Cl, the outcome was “inactive”. With CC(C)C1(C)N=C(c2ncccc2C(=O)O)NC1=O (stereo unspecified) the outcome was “inactive”. For CCCCC(C#N)(Cn1cncn1)c1ccc(Cl)cc1 (stereo unspecified), the AC50 was 1.64 µM (active).
